Here are results for 14 compounds from PubChem BioAssay (NCATS).

Structures are written as SMILES. Inconclusive results are not listed. Calls of active or inactive are those of the source. The call rests on the fitted dose curve; in most records, active means well fitted inhibition curve with a large enough effect; inconclusive means small, poorly fitted or top-dose-only effect; inactive means flat fitted curve, though single readings scatter.
Potency means the concentration at half of the fitted maximal effect.

For this assay, the system named is Zika virus NS2B-NS3 protease. Kind of assay: Primary screen GU AMC qHTS for Zika virus inhibitors (AID 1347154). Further: nearly all actives have a fitted effect of over 70% in size.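 On activity change, negative = inhibition: 0% = no-inhibitor control and -100% = no-enzyme control.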 The note with it: Zika NS2B-NS3 unlinked protease, AMC fluorogenic substrate; series mostly up to 54.1 µM; activity change, negative = inhibition: at the top concentration. An outline of the steps:
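Fluorogenic AMC-substrate cleavage by noncovalent NS2B-NS3 protease complex (25 nM, pH 8.0 Tris buffer with Tween 20) followed for 15 minutes at room temperature (~20% conversion). Percent inhibition from ex340/em450 signal change, fitted by 4-parameter Hill equation.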
A general note: In qHTS, concentration-response curves come from the screen itself.
For the compound `NC(=O)c1ncn([C@@H]2O[C@H](CO)[C@@H](O)[C@@H]2O)c1N`, the “activity change, negative = inhibition” value is -12% (inactive). Same read-out and setting: next, `COc1cc(N2CCC(C(N)=O)CC2)ccc1Nc1nc(N)c(Cl)c(Nc2ccccc2S(=O)(=O)C(C)C)n1`: 17.2% (inactive); `C#Cc1cccc(Nc2ncnc3cc(OCCOC)c(OCCO)cc23)c1`: 1.33% (inactive); `OC[C@@H](O)[C@@H](O)[C@H](O)[C@@H](O)CO`: 16.4% (inactive). As for `Oc1cc2c(cc1O)C1c3ccc(O)c(O)c3OCC1(O)C2` (centres undefined), the Potency is 24.1 µM (active). In the case of `C[C@H](CCC(=O)O)[C@H]1CC[C@H]2[C@@H]3[C@H](O)C[C@@H]4C[C@H](O)CC[C@]4(C)[C@@H]3CC[C@]12C`, the “activity change, negative = inhibition” value was -12.8% (inactive). Same read-out and setting: next, `COc1ccc(Nc2nccc(NCCO)n2)cc1`: -13.3% (inactive); `CN1[C@H]2CC(OC(=O)[C@@H](CO)c3ccccc3)C[C@H]1[C@H]1O[C@H]12` (some centres undefined): 15% [at 25.8 µM] (inactive). The same measure, in the same setting: next, `C=C1C[C@@]2(O)O[C@@]3(C[C@H]2C(C)C)[C@H](C)CC[C@H]13`: -1.39% (inactive). On the same count and under the same terms, with `C[C@]12C=CC(=O)N[C@@H]1CC[C@H]1[C@H]3CC[C@@H](C(=O)Nc4cc(C(F)(F)F)ccc4C(F)(F)F)[C@@]3(C)CC[C@@H]12` the figure was -4.03% (inactive). Consider `CN1C(C(=O)Nc2ccccn2)=C(O)c2sc(Cl)cc2S1(=O)=O`, for which the “activity change, negative = inhibition” value is -6.17% (inactive). Same read-out and setting: with `C[C@@H]1C(=O)O[C@H]2CC34[C@H]5C[C@@H](C(C)(C)C)C36[C@H](OC(=O)[C@@H]6O)O[C@@]4(C(=O)O5)[C@]21O` (some centres undefined) the figure was 16.7% (inactive); with `C[C@H](NC(=O)C(C#N)=Cc1cccc(Br)n1)c1ccccc1`, 5.08% (inactive); with `CC[C@H](CC[C@@H](C)[C@H]1CC[C@H]2[C@@H]3CC=C4C[C@@H](O)CC[C@]4(C)[C@@H]3CC[C@]12C)C(C)C`, -2.51% (inactive).
